Test results reported in PubChem BioAssay AID743320 (Broad Institute, 2014).
Entries with a potency or affinity are not part of this list. Activity calls are given as the source filed them.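 The calls were made as follows: active = signal drop whose fitted half-maximal potency is at most twice the top valid dose tested; inconclusive = flat curve inhibiting 30 to 70 percent, or a poor fit; inactive = the rest.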

Biological target: Endoplasmic reticulum aminopeptidase 2 (Homo sapiens) (UniProt Q6P179)
Experiment: ERAP2 aminopeptidase inhibitors, dose response, selectivity assay for selective ERAP1 modulator project, biochemical, fluorescence plate reader, cherry-picked, set 2 (AID 743320)
Conditions: recombinant ERAP2, Arg-AMC fluorescence, 1 h; series mostly up to 11 µM

Endoplasmic reticulum aminopeptidase 2 (Homo sapiens), sequence (Q6P179 whole entry, looked up): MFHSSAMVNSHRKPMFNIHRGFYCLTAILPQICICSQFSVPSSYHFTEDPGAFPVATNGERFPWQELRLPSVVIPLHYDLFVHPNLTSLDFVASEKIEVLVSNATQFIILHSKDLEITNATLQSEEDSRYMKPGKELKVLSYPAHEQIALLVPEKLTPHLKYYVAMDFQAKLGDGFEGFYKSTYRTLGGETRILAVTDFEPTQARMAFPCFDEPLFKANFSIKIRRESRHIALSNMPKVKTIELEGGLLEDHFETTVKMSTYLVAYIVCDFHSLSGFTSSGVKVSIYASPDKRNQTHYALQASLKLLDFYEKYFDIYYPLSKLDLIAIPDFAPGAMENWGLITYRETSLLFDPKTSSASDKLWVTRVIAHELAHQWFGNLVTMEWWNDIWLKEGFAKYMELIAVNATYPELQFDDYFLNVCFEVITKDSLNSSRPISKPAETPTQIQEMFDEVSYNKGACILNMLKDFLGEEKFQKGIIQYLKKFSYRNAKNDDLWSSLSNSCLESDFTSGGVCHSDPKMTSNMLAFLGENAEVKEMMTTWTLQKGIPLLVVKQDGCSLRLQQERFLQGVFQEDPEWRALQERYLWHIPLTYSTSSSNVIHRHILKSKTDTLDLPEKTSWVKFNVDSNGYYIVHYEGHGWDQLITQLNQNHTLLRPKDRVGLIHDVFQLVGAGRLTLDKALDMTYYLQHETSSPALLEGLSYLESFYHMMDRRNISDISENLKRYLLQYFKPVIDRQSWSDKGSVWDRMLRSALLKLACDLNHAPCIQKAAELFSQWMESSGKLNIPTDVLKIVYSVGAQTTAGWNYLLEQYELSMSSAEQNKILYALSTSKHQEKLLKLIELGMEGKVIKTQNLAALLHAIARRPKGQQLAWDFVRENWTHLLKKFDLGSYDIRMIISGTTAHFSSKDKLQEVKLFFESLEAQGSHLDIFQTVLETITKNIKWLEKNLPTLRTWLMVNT

outcome, inactive:
C[C@@H]1CCCCO[C@@H](CN(C)S(C)(=O)=O)[C@@H](C)CN([C@@H](C)CO)C(=O)c2cc(NS(=O)(=O)c3ccc(Cl)cc3)ccc2O1, COc1cccc(S(=O)(=O)N(C)C[C@@H]2Oc3ncccc3C(=O)N([C@H](C)CO)C[C@@H]2C)c1, O=C(C[C@H]1CC[C@H]2[C@@H](COC[C@@H](O)CN2C(=O)Nc2cccc(Cl)c2)O1)N1CCCCC1, COc1ccc(CN(C)C[C@H]2OCCCC[C@@H](C)Oc3ccc(NS(=O)(=O)c4cccs4)cc3C(=O)N([C@H](C)CO)C[C@H]2C)cc1, COc1ccc(NC(=O)Nc2cccc3c2O[C@H](CN(C)Cc2ccc(C(=O)O)cc2)[C@H](C)CN([C@H](C)CO)C3=O)cc1, COc1ccc(CN(C)C[C@@H]2OCCCC[C@@H](C)Oc3ccc(NS(=O)(=O)c4c(C)noc4C)cc3C(=O)N([C@@H](C)CO)C[C@@H]2C)cc1, C[C@H]1CN([C@@H](C)CO)C(=O)c2cccc(NC(=O)Nc3ccc(C(F)(F)F)cc3)c2O[C@@H]1CN(C)CC1CC1, C[C@H]1CN([C@@H](C)CO)C(=O)c2cccc(NC(=O)Nc3ccc(C(F)(F)F)cc3)c2O[C@@H]1CN(C)C, CCCN(C)C[C@@H]1OCCCC[C@@H](C)Oc2ccc(NS(=O)(=O)c3ccc(OC)cc3)cc2C(=O)N([C@H](C)CO)C[C@@H]1C, C[C@@H]1CCCCO[C@@H](CN(C)C(=O)CCC(F)(F)F)[C@@H](C)CN([C@@H](C)CO)C(=O)c2cc(NS(=O)(=O)c3ccc(Cl)cc3)ccc2O1, C[C@@H]1CCCCO[C@@H](CN(C)C)[C@@H](C)CN([C@@H](C)CO)C(=O)c2cc(NS(=O)(=O)c3ccc(Cl)cc3)ccc2O1, COc1ccc(CN(C)C[C@@H]2OCCCC[C@@H](C)Oc3ccc(NS(=O)(=O)c4cccs4)cc3C(=O)N([C@@H](C)CO)C[C@H]2C)cc1, O=C(O)c1cccc(NC(=O)c2ccccc2NC(=O)c2cccc([N+](=O)[O-])c2)c1, C[C@H](CO)N1C[C@H](C)[C@H](CN(C)Cc2ccc(C(=O)O)cc2)Oc2c(NC(=O)Nc3ccccc3)cccc2C1=O, CCn1cc(CN2CCCC(C(=O)Nc3ccc(-c4nc5ccccc5[nH]4)cc3)C2)c(C)n1 (centres undefined), NC(=NCCc1c[nH]c2ccccc12)NS(=O)(=O)c1cc(F)ccc1F, CCCN(C)C[C@@H]1OCCCC[C@H](C)Oc2ccc(NC(=O)Nc3ccc(F)cc3)cc2C(=O)N([C@H](C)CO)C[C@@H]1C, COc1ccc(NC(=O)Nc2ccc3c(c2)C(=O)N([C@H](C)CO)C[C@@H](C)[C@H](CN(C)Cc2ccc(C(=O)O)cc2)OCCCC[C@@H](C)O3)cc1, C[C@@H]1CCCCO[C@@H](CN(C)Cc2ccc(C(=O)O)cc2)[C@@H](C)CN([C@H](C)CO)C(=O)c2cc(NC(=O)Nc3cccc4ccccc34)ccc2O1, COc1ccc(NC(=O)Nc2ccc3c(c2)C(=O)N([C@H](C)CO)C[C@@H](C)[C@@H](CN(C)Cc2ccc(C(=O)O)cc2)OCCCC[C@@H](C)O3)cc1, CCCN(C)C[C@@H]1OCCCC[C@@H](C)Oc2ccc(NS(=O)(=O)c3ccc(C)cc3)cc2C(=O)N([C@H](C)CO)C[C@@H]1C, C[C@@H]1CCCCO[C@@H](CN(C)Cc2ccccc2)[C@H](C)CN([C@H](C)CO)C(=O)c2cc(NS(=O)(=O)c3cccs3)ccc2O1, C[C@@H]1CCCCO[C@H](CN(C)Cc2ccccc2)[C@H](C)CN([C@H](C)CO)C(=O)c2cc(NS(=O)(=O)c3ccccc3)ccc2O1, N#Cc1c(N)n(CCNC(=O)c2ccccc2)c2nc3ccccc3nc12, COc1ccc(S(=O)(=O)N(C)C[C@@H]2Oc3ncccc3C(=O)N([C@H](C)CO)C[C@@H]2C)cc1, COc1ccc(NC(=O)Nc2ccc3c(c2)C(=O)N([C@@H](C)CO)C[C@@H](C)[C@H](CN(C)Cc2ccc(C(=O)O)cc2)OCCCC[C@H](C)O3)cc1, CNC[C@H]1OCCCC[C@@H](C)Oc2ccc(NS(=O)(=O)c3ccc(C)cc3)cc2C(=O)N([C@@H](C)CO)C[C@H]1C, COc1ccc(S(=O)(=O)Nc2ccc3c(c2)C(=O)N([C@@H](C)CO)C[C@H](C)[C@H](CN(C)C)OCCCC[C@@H](C)O3)cc1

Activity change, negative = inhibition, inactive:
C[C@@H]1CCCCO[C@@H](CN(C)C(=O)CCC(F)(F)F)[C@@H](C)CN([C@@H](C)CO)C(=O)c2cc(NS(=O)(=O)c3ccccc3)ccc2O1 14.4% [at 2.6 µM]
